Source: the supplement of paper PMC6555819

Experiments:
Assay in all cases: PBM binding z-score (relative to random genomic background probes); higher = stronger binding; sequences stand for … in GC…GCGATTGACAGCGTAGAATGAAGG
[1] = system: FXR:RXRa (NR concentration 270 nM, RXRa partner concentration 90 nM)
Procedure, shortened: (§1)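 Ligand-free nuclear receptor dimers were applied to custom Agilent 4×180K protein-binding microarrays whose double-stranded probes carried direct-repeat seeds, single-nucleotide variants, half-site ablations and random human genomic background sequences in 34-nt variable regions. Incubation lasted 1 h. Binding z-scores were computed against the random background probes from regression-normalized fluorescence.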

[2] = system: LXRa:RXRa (NR concentration 270 nM, RXRa partner concentration 90 nM)
Procedure, shortened: as §1

[3] = system: LXRa homodimer (NR concentration 270 nM)
Procedure, shortened: as §1

[4] = system: LXRb:RXRa (NR concentration 270 nM, RXRa partner concentration 90 nM)
Procedure, shortened: as §1

[5] = system: LXRb homodimer (NR concentration 270 nM)
Procedure, shortened: as §1

[6] = system: PPARa:RXRa (NR concentration 270 nM, RXRa partner concentration 90 nM)
Procedure, shortened: as §1

[7] = system: PPARg:RXRa (NR concentration 180 nM, RXRa partner concentration 90 nM)
Procedure, shortened: as §1

[8] = system: PPARg:RXRa 270nM:90nM, anti-RXR (NR concentration 270 nM, RXRa partner concentration 90 nM)
Procedure, shortened: as §1

[9] = system: PPARg:RXRa 30nM:10nM, anti-RXR (NR concentration 30 nM, RXRa partner concentration 10 nM)
Procedure, shortened: as §1

[10] = system: PPARg:RXRa 90nM:30nM, anti-RXR (NR concentration 90 nM, RXRa partner concentration 30 nM)
Procedure, shortened: as §1

[11] = system: PPARg:RXRa DBDmut IVT, anti-RXR (DBD mutation: RXRa K156A/R161A, NR concentration 270 nM, RXRa partner concentration 90 nM)
Procedure, shortened: as §1

[12] = system: PPARg:RXRa IVT, anti-PPARg (NR concentration 270 nM, RXRa partner concentration 90 nM)
Procedure, shortened: as §1

[13] = system: PPARg DBDmut:RXRa IVT, anti-PPARg (DBD mutation: PPARg1 K132A/R137A, NR concentration 270 nM, RXRa partner concentration 90 nM)
Procedure, shortened: as §1

[14] = system: PPARg DBDmut IVT, anti-PPARg (DBD mutation: PPARg1 K132A/R137A, NR concentration 270 nM)
Procedure, shortened: as §1

[15] = system: PPARg homodimer (NR concentration 180 nM)
Procedure, shortened: as §1

[16] = system: PXR:RXRa (NR concentration 270 nM, RXRa partner concentration 90 nM)
Procedure, shortened: as §1

[17] = system: PXR homodimer (NR concentration 270 nM)
Procedure, shortened: as §1

[18] = system: RARa:RXR (NR concentration 270 nM, RXRa partner concentration 90 nM)
Procedure, shortened: as §1

[19] = system: RARa homodimer (NR concentration 270 nM)
Procedure, shortened: as §1

[20] = system: RARb:RXRa (NR concentration 270 nM, RXRa partner concentration 90 nM)
Procedure, shortened: as §1

Row | Sequence | PBM binding z-score [1] | PBM binding z-score [2] | PBM binding z-score [3] | PBM binding z-score [4] | PBM binding z-score [5] | PBM binding z-score [6] | PBM binding z-score [7] | PBM binding z-score [8] | PBM binding z-score [9] | PBM binding z-score [10] | PBM binding z-score [11] | PBM binding z-score [12] | PBM binding z-score [13] | PBM binding z-score [14] | PBM binding z-score [15] | PBM binding z-score [16] | PBM binding z-score [17] | PBM binding z-score [18] | PBM binding z-score [19] | PBM binding z-score [20]
1 | ACAGACAGGTGCTGAAGGTAACTCAGGCTATCAT | -0.388 | -0.633 | -0.46 | -0.677 | -0.731 | -0.462 | 0.398 | -0.189 | -0.203 | -0.342 | -0.133 | -0.503 | -0.162 | 0.258 | -0.279 | -0.445 | -0.113 | -0.341 | -0.406 | -0.476
2 | TCACCAAGGTGAAGGTCGTTGATCCCTCTGTAGA | 2.28 | 2.24 | -0.136 | 1.8 | -0.731 | 2.71 | 2.23 | 3.66 | 2.84 | 3.37 | 2.46 | 2.65 | 0.477 | 0.105 | -0.15 | 1.61 | 0.00737 | 1.94 | -1.46 | 2.27
3 | ACTATTAGTTGAGACGAGGGGAACCGATAGGTTG | 0.227 | -0.0882 | -0.278 | -0.282 | 0.604 | -0.0604 | 0.569 | -0.00558 | 0.211 | 0.143 | 0.452 | 0.325 | 0.853 | 0.931 | -0.148 | -0.0512 | 0.29 | -0.00202 | 0.237 | 0.18
4 | CCTAGTTGGGCAAGGTCACACACGCTATAGGTAC | 3.55 | 3.21 | 1.32 | 3.28 | 0.0205 | 3.88 | 2.45 | 2.92 | 1.03 | 2.25 | 0.83 | 2.2 | 0.202 | 0.558 | 2.56 | 3.9 | 1.13 | 4.04 | 1.63 | 3.91
5 | CAAACTAGGTCAAGAGGTCGAAGTCCGCTTCCCG | 5.04 | 4.11 | 1.22 | 2.77 | 0.502 | 5.23 | 8.83 | 7.41 | 5.95 | 7.63 | 8.31 | 7.97 | 1.18 | 0.351 | 3.87 | 3.56 | 0.441 | 4.93 | 1.54 | 4.44
6 | TAGCCTAGGTCATTGGGGCAGTATAGTACGCATC | 4.67 | 3.57 | 1.22 | 3.42 | 0.997 | 4.2 | 4.24 | 4.06 | 1.15 | 3.06 | 3 | 4.45 | 0.832 | 0.251 | 1.66 | 1.89 | 0.425 | 2.52 | 0.554 | 3.83
7 | CCGACTGGGGAAGAAAGGTTACCATACCATCCGG | 0.169 | 0.579 | -0.0766 | 0.683 | -0.64 | 2.22 | 1.84 | 3.17 | 1.15 | 2.6 | -0.325 | 0.33 | -0.996 | -0.95 | 0.579 | 0.747 | -0.0818 | 1.3 | 0.0486 | 1.23
8 | GATACAGGGTCAGCTAGAGGCCAGGGTATGGAAA | 4.42 | 2.81 | -0.258 | 2.46 | -0.476 | 4.43 | 3.61 | 3.44 | 0.426 | 2.14 | 0.631 | 2.38 | 0.352 | -0.589 | 2.74 | 2.94 | 0.0758 | 4.28 | 0.0773 | 4.06
